Test results as given in the supplement of paper PMC10515830.
Where a name gives a salt, the structure may show the parent alone.

What was measured:
Details in all cases: 10 µM; exposure time 6 h
[1] = tested on: Danio rerio larvae (5 dpf); experiment: difference in excitability vs DMSO (percentage points); higher = more excitable than DMSO
In short: (§1)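 In 96-well plates, 48 wild-type zebrafish larvae aged 5 dpf per compound received 100 µL egg water with library compound at 10 µM final for 6 h. Three hours into this, a 3-h programme of moving lines and 100 ms, 400Hz tones ran at 28.5 ℃ while plates were photographed every 6 s. Z-LaP Tracker scored the behaviours, and each is given as the compound mean minus the vehicle control mean in percentage points.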

[2] = tested on: Danio rerio larvae (5 dpf); experiment: difference in startle response vs DMSO (percentage points); higher = stronger startle than DMSO
In short: as §1

[3] = tested on: Danio rerio larvae (5 dpf); experiment: difference in activity during first hour vs DMSO (percentage points); higher = more activity than DMSO
In short: as §1

[4] = tested on: Danio rerio larvae (5 dpf); experiment: difference in habituation to acoustic stimuli vs DMSO (percentage points); higher = more habituation than DMSO
In short: as §1

[5] = tested on: Danio rerio larvae (5 dpf); experiment: difference in combined optomotor response to red, green and blue moving lines vs DMSO (percentage points); higher = stronger optomotor response than DMSO
In short: as §1

SMILES | difference in excitability [1] | difference in startle response [2] | difference in activity during first hour [3] | difference in habituation to acoustic stimuli [4] | difference [5]
CCC(=O)OCC(=O)[C@@]1(OC(=O)CC)[C@H](C)C[C@H]2[C@H]3[C@H]([C@@H](O)C[C@@]21C)[C@@]1(C)C=CC(=O)C=C1C[C@H]3Cl [Alclometasone Dipropionate] | 3.59 | 5.9 | -1.03 | -0.676 | 5.42
CCCN1CCCC[C@H]1C(=O)Nc1c(C)cccc1C [(-)-Ropivacaine (hydrochloride hydrate)] | -4.41 | -2.15 | 7.62 | -1.06 | 1.37
CC1OC2(CS1)CN1CCC2CC1 (stereo not given) [Cevimeline (hydrochloride)] | -6.36 | -3.25 | 16.4 | -3.9 | -1.46
Cc1ccc(-c2cc(C(F)(F)F)nn2-c2ccc(S(N)(=O)=O)cc2)cc1 [Celecoxib] | 6.16 | -9.06 | 2.67 | -10.4 | -6.28
C[C@]12CC[C@@H]3c4ccc(OS(=O)(=O)O)cc4CC[C@H]3[C@@H]1CCC2=O [Estropipate] | 1.84 | -3.42 | -3.25 | -2.86 | -4.79
C[C@@H](CN1CC(=O)NC(=O)C1)N1CC(=O)NC(=O)C1 [Dexrazoxane] | 5.16 | 0.825 | -0.0194 | 3.65 | 4.12
CC(=O)OCC[N+](C)(C)C [Acetylcholine (chloride)] | 5.65 | 0.34 | -8.36 | 2.23 | -4.37
Cc1[nH]cnc1CN1CCc2c(c3ccccc3n2C)C1=O [Alosetron (hydrochloride)] | -3.91 | 3.08 | 8.78 | 3.46 | 8.63
CN(C)CCC=C1c2ccccc2CCc2ccccc21 [Amitriptyline (hydrochloride)] | 2.65 | 5.98 | -3.87 | -14.7 | -8.17
C[C@]12CCC(=O)C=C1CC[C@@H]1[C@@H]2[C@@H](O)C[C@@]2(C)[C@H]1CC[C@]2(O)C(=O)CO [Hydrocortisone] | 1.87 | 0.52 | 14.7 | 1.82 | 9.96
C[C@@H](O)[C@H]1C(=O)N2C(C(=O)O)=C(S[C@@H]3CN[C@H](C(=O)Nc4cccc(C(=O)O)c4)C3)[C@H](C)[C@H]12 [Ertapenem (sodium salt)] | 3.87 | 3.36 | 14.7 | 7.59 | 3.82
CC(=O)NS(=O)(=O)c1ccc(N)cc1 [Sulfacetamide (sodium salt)] | 9.42 | 1.32 | -8.28 | 4.81 | 7.06
CNC(=O)c1cnn(-c2nc(N)c3ncn([C@@H]4O[C@H](CO)[C@@H](O)[C@H]4O)c3n2)c1 [Regadenoson] | -3.36 | 0.153 | 6.41 | -0.999 | 3.31
O=c1[nH]c2ccccc2n1CCN1CCN(c2cccc(C(F)(F)F)c2)CC1 [Flibanserin] | 17.7 | 11.6 | 9.81 | -4.3 | -0.569
C[C@]12C=CC(=O)N[C@@H]1CC[C@@H]1[C@@H]2CC[C@]2(C)[C@@H](C(=O)Nc3cc(C(F)(F)F)ccc3C(F)(F)F)CC[C@@H]12 [Dutasteride] | 18.8 | -0.713 | 22.4 | -8.39 | -3.79
CCCc1nc(C)c2c(=O)nc(-c3cc(S(=O)(=O)N4CCN(CC)CC4)ccc3OCC)[nH]n12 [Vardenafil (hydrochloride hydrate)] | 4.29 | 1.36 | 0.203 | 5.85 | 12.9
O=C(NC1CCN(CCCCC2(C(=O)NCC(F)(F)F)c3ccccc3-c3ccccc32)CC1)c1ccccc1-c1ccc(C(F)(F)F)cc1 [Lomitapide] | 17 | -3.26 | -7.94 | -2.68 | -5.57
CC(C)Nc1cccnc1N1CCN(C(=O)c2cc3cc(NS(C)(=O)=O)ccc3[nH]2)CC1 [Delavirdine (mesylate)] | -2.46 | -1.52 | -9.21 | 7.6 | -2.16
CCCCC(=O)N(Cc1ccc(-c2ccccc2-c2nnn[nH]2)cc1)[C@H](C(=O)O)C(C)C [Valsartan] | -0.389 | 4.11 | 2.08 | -3.08 | 3.88
CS(=O)(=O)CCNCc1ccc(-c2ccc3ncnc(Nc4ccc(OCc5cccc(F)c5)c(Cl)c4)c3c2)o1 [Lapatinib] | -0.459 | 0.335 | -8.64 | -0.929 | 1.37
CCCCCN(C)CCC(O)(P(=O)(O)O)P(=O)(O)O [Ibandronate (sodium hydrate)] | -4.51 | 1.53 | -2.16 | 7.06 | -0.0828
CCCC1O[C@@H]2C[C@H]3[C@@H]4CCC5=CC(=O)C=C[C@]5(C)[C@H]4[C@@H](O)C[C@]3(C)[C@]2(C(=O)CO)O1 (stereo not given in full) [Budesonide] | 4.9 | -3.47 | 4.24 | -2.87 | 12.5
CC(=O)NO [Acetohydroxamic Acid] | 12 | 9 | -12.9 | 3.36 | -4.35
COc1ccc([C@@H]2Sc3ccccc3N(CCN(C)C)C(=O)[C@@H]2OC(C)=O)cc1 [Diltiazem (hydrochloride)] | 8.73 | -1.93 | 11.2 | -8.44 | 1.27
COC[C@H]1C[C@@H](c2nc(-c3ccc4c(c3)COc3cc5c(ccc6nc([C@@H]7CC[C@H](C)N7C(=O)[C@@H](NC(=O)OC)C(C)C)[nH]c65)cc3-4)c[nH]2)N(C(=O)[C@H](NC(=O)OC)c2ccccc2)C1 [Velpatasvir] | 10.1 | 2.08 | 2 | -1.59 | 0.589
CC(C)(S)[C@@H](N)C(=O)O [Penicillamine] | 1.99 | 3.43 | -11.2 | 6.31 | 4.5
NCCCC(N)(C(=O)O)C(F)F (racemic) [DL-α-Difluoromethylornithine (hydrochloride hydrate)] | -2.42 | -3.99 | 10.2 | 2.49 | 2.05
